The list is not random: actives were taken first. Their share in the collection is about 12%.
PLAP act: PLAP enzyme activators, biochemical, luminescence, HTS; purified PLAP enzyme, luminescent substrate read-out; active compounds read high; hit rate 1.2% among 96,000; activation fold at 20 µM; in the data active = activation fold above about 2
Target sequence (P05187 whole entry, looked up): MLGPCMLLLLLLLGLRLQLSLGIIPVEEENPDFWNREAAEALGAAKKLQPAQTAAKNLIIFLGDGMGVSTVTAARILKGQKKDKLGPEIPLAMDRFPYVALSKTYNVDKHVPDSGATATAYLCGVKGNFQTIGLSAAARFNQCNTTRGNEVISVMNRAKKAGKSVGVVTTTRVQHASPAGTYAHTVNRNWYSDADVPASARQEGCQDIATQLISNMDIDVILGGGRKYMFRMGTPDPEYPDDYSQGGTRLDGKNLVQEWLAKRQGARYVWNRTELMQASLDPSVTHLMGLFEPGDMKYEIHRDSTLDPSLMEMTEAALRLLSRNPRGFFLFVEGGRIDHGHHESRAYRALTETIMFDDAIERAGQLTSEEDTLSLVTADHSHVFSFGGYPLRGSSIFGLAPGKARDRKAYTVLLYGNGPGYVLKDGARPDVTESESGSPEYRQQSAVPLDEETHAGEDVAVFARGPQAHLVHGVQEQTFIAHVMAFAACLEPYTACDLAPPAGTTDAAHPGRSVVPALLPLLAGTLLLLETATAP
Cav32 inh: Cav3.2 calcium influx blockers – cell-based, Fluo-4 calcium fluorescence, FDSS, MLSMR library, primary screen. Cav3.2-expressing cells; active compounds read low. B-score at 10 µM. hit rate 4% among 100,000. AID 449739, 2010;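 active = single-dose well whose peak fluorescence ratio is a statistical outlier from its plate by either plate-standardised score or position-corrected B-score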
D1 mod: D1 CRE-luciferase signal change, two-sided – cell-based, HEK293 D1, dopamine EC30, D1 allosteric modulator project, primary screen; dopamine EC30 potentiation; actives deviate in either direction; B-score at 10 µM; hit rate 5.9% among 58,000;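 active = luminescence count or its row- and column-corrected plate score outside the 99.7% band of the plate's sample wells, on either side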
DAT uptake mod: changed hDAT dopamine uptake under cocaine IC80, either direction, primary screen, cocaine antagonist project, cell-based, LLC-PK1 hDAT, [14C]-dopamine uptake, MLSMR; Sodium-dependent dopamine transporter (Homo sapiens), Q01959; LLC-PK1 hDAT cells, [14C]-dopamine uptake with cocaine IC80; actives deviate in either direction; B-score at 10 µM; hit rate 1.3% among 110,000; AID 449768, 2010;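 active = Z score or B-score, a plate-position-corrected score, falls beyond the plate's 99.7% confidence bounds, in either direction; inactive = both scores lie inside the 99.7% bounds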
PostGolgi ctrl: growth inhibition of yeast control strain, primary screen, counter-screen for post-Golgi transport modulator project; hit rate 5% among 98,000; AID 738, 2007; inhibition, % at 10 µM; efflux-deficient yeast background strain, growth absorbance A615, 16 h
PostGolgi yeast: phenotypic screen on post-Golgi transport, primary screen | hit rate 0.9% among 98,000 | inhibition, % at 10 µM | post-Golgi transport phenotypic cell assay;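 also: yeast cells grown in 1536-well plates; yeast grown about 18 h at 30C before absorbance read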
Large screens that a line does not name were inactive. Rule as the data show it, unless noted: active = inhibition above about 30%; inactive = the rest.

Cc1cc2cc(CN(C(=O)C3CC3)C3CCCC3)c3nnnn3c2cc1C	Cav32 inh -4.9, DAT uptake mod 2.9
Cc1ccc(CC(=O)NCc2ccc3c(c2)OCO3)cc1	none (no result: D1 mod)
O=C(CSC1=NCCS1)N1CCN(c2ccc(Cl)cc2)CC1	DAT uptake mod 2.65 (no result: D1 mod)
O=C(C1=C[C@@H](c2ccccc2)C[C@@H](OCc2ccc(CO)cc2)O1)N1CCN(Cc2ccc3c(c2)OCO3)CC1	none (no result: PLAP act, D1 mod, PostGolgi ctrl, PostGolgi yeast)
CCO[C@@H]1OC(C(=O)N2CCOCC2)=C[C@H](c2ccc(C(F)(F)F)cc2)[C@H]1CCCO	none (no result: PLAP act, D1 mod, PostGolgi ctrl, PostGolgi yeast)
c1ccc(CC2CCN(Cc3nc(-c4ccccc4)no3)CC2)cc1	none
CCN(CC)S(=O)(=O)c1ccc(NC2CCCc3ccccc32)nc1 (stereo not drawn)	PostGolgi ctrl 48 (no result: PLAP act)
O=C(CSc1nnc(-c2ccccc2O)o1)Oc1ccc(OCc2ccccc2)cc1	none
CCc1ccc(N(CC(=O)NC)S(C)(=O)=O)cc1	none
Cc1ccc(NCc2nnc(SCC(=O)Nc3ncc(C)s3)n2CC2CCCO2)c(C)c1 (stereo not drawn)	Cav32 inh -4.51
O=C1CCC(/C=C/c2ccccc2)=NN1Cc1ccccc1Cl	PostGolgi ctrl 39.4 (no result: D1 mod)
O=C1CCC(/C=C/c2ccccc2)=NN1Cc1ccc(Cl)c(Cl)c1	PostGolgi ctrl 60.2 (no result: D1 mod)
CCOC(=O)C1CCCN(C(=O)COc2ccccc2O)C1 (stereo not drawn)	none (no result: D1 mod)
Cc1ccc(CCNc2ccccc2C)cn1	none (no result: PLAP act, D1 mod, PostGolgi ctrl, PostGolgi yeast)
O=C(N/N=C/C=C/c1ccccc1)c1n[nH]c2c1CCC2	PLAP act 2.4 (no result: Cav32 inh, D1 mod, DAT uptake mod)
COc1ccccc1OCC(=O)Nc1sc2c(c1C(=O)NCC1CCCO1)CCC2 (stereo not drawn)	none (no result: D1 mod)
CCOC(=O)c1ccc(NC(=O)NC2CC3CCC(C2)N3Cc2nnnn2Cc2ccco2)cc1 (stereo not drawn)	Cav32 inh -6.1 (no result: D1 mod)
COc1ccccc1C(=O)Oc1ccc(C(C)(C)C)cc1	none (no result: D1 mod)
CC(C)CC(COCc1ccc(Cl)cc1)N1CCN(C(=O)c2ccc(Cl)cc2Cl)CCC1=O (stereo not drawn)	none (no result: PLAP act, D1 mod, PostGolgi ctrl, PostGolgi yeast)
CC(C)CNc1nc(Oc2ccc(=O)n(-c3ccccc3)n2)nc(N2CCOCC2)n1	none (no result: D1 mod)
Cc1ccccc1OCC(=O)N(Cc1nc(-c2ccccc2)no1)C(C)C	Cav32 inh -4.3
CCCCOc1ccc(/C=N/NC(=O)c2csc(C)c2C)cc1	PostGolgi ctrl 35.3 (no result: D1 mod)
COC(=O)c1ccc(C(=O)OC)c(NC(=O)c2oc(C)nc2C)c1	none (no result: PLAP act, Cav32 inh, DAT uptake mod, PostGolgi ctrl, PostGolgi yeast)
CCOC(=O)Cc1nnc2c(Nc3ccc(Cl)cc3)nc3nonc3n12	none
CCC(=O)NC(Nc1ncc(C)s1)(C(=O)OC)C(F)(F)F (stereo not drawn)	none (no result: PLAP act, D1 mod, PostGolgi ctrl, PostGolgi yeast)
CCN(CC)S(=O)(=O)c1ccc(N2CCOCC2)c(NC(=O)C(=O)c2c(-c3ccccc3)cc3ccccn23)c1	PostGolgi ctrl 98.5, PostGolgi yeast 71.7 (no result: D1 mod)
Cc1c(N2C(=O)/C(=C\c3cccc4ccccc34)SC2=S)c(=O)n(-c2ccccc2)n1C	PostGolgi ctrl 54 (no result: D1 mod)
CN(C)/C=c1\sc2c(C#N)cc(C(=O)c3ccc(Br)cc3)n2c1=O	Cav32 inh -6.87
O=C(/C=C/c1ccc2c(c1)OCO2)NCCSCc1ccc(Cl)cc1Cl	Cav32 inh -6.3 (no result: D1 mod)
Cc1cc(=O)n2c(-c3ccccc3C)n[nH]c2n1	PostGolgi yeast 31.0
O=C(CCN1C(=O)COc2ccccc21)NCCC1=CCCCC1	none
Cc1cccc(C)c1N1C(=O)C2ON(c3ccccc3)C(c3ccncc3)C2C1=O (stereo not drawn)	PostGolgi ctrl 90.6, PostGolgi yeast 101.9 (no result: D1 mod)
c1ccc(CN2CCN(c3ncnc4nc[nH]c34)CC2)cc1	PLAP act 2.1 (no result: Cav32 inh, D1 mod)
COc1ccc(OC)c(NC(=O)CSc2nnc(Cc3cccn3C)n2-c2ccc(F)cc2)c1	none
COc1ccc(C2C(C(=O)OCC(=O)Nc3ccc(C)cc3)CCC(=O)N2c2ccc(OC)cc2)cc1 (stereo not drawn)	PLAP act 2.4 (no result: D1 mod)
N/C(Cc1ccc(Cl)cc1Cl)=N\OC(=O)c1cccs1	PostGolgi ctrl 58 (no result: D1 mod)
O=C1CC(N2CCN(c3ccccn3)CC2)C(=O)N1CC(c1ccccc1)c1ccccc1 (stereo not drawn)	Cav32 inh -6.29 (no result: PLAP act, D1 mod, PostGolgi ctrl, PostGolgi yeast)
O=S(=O)(c1ccccc1)n1ccc2cccnc21	none (no result: D1 mod)
C#Cc1ccc([C@@H]2C=C(C(=O)N3CCOCC3)O[C@H](OCC)[C@H]2CCCO)cc1	none (no result: PLAP act, D1 mod, PostGolgi ctrl, PostGolgi yeast)
O=C(NCc1ccccc1)c1ccc(CN2CCOCC2)cc1	none
COC(=O)CNc1nc(-c2cccnc2)nc2ccccc12	none (no result: D1 mod)
CCOc1cc(NC(=O)c2ccco2)c(OCC)cc1NC(=O)COc1ccccc1C	none (no result: PLAP act, Cav32 inh, PostGolgi ctrl, PostGolgi yeast)
COC(=O)c1sccc1-c1ccc(C(=O)Nc2cccc(Cl)c2)o1	PostGolgi ctrl 45.7 (no result: D1 mod)
O=S(=O)(/N=C(/c1ccc(Cl)cc1)N1CCOCC1)c1ccc(Cl)cc1	DAT uptake mod 2 (no result: D1 mod)
O=[N+]([O-])c1ccc(N2CCCCCC2)c([N+](=O)[O-])c1	Cav32 inh -4.7 (no result: D1 mod)
Fc1ccc(NCc2nnc(SCc3nnc(-c4ccccc4)o3)n2CC2CCCO2)cc1 (stereo not drawn)	none
N#CC1=C2SCC(O)(c3ccccc3)N2C(=O)CC1c1ccccc1 (stereo not drawn)	PostGolgi yeast 41 (no result: D1 mod)
Cc1ccc(S(=O)(=O)N2CCN(C(=O)CCC(=O)OCC(=O)Nc3cccc(C#N)c3)CC2)cc1	PostGolgi ctrl 32
COc1cccc(C2C(C#N)=C(N)Oc3cc(C)oc(=O)c32)c1OC (stereo not drawn)	none
CC1=C(C(=O)OCc2ccccc2)C(c2ccccc2OS(=O)(=O)c2ccc([N+](=O)[O-])cc2)NC(=O)N1CCCC(=O)O (stereo not drawn)	DAT uptake mod 2.8 (no result: PLAP act, D1 mod, PostGolgi ctrl, PostGolgi yeast)
OC1(c2ccc(F)cc2)CCN(Cc2nnnn2Cc2cccs2)CC1	none
CN(C)/C=C(\C#N)C(=O)c1cccc(Oc2ccc(Br)cc2)c1	Cav32 inh -4.2 (no result: D1 mod)
CCSc1nn2c(=O)c3ccccc3nc2s1	none (no result: D1 mod)
CN(CCCNC(=O)C1CCN(S(=O)(=O)N2CCC3(CC2)OCCO3)CC1)Cc1ccccc1	none
CCCCn1c(N)c(N(CCC(C)C)C(=O)CSc2nnc3ccccn23)c(=O)[nH]c1=O	none

Source: PubChem (several laboratories)
